Laboratory results published in PubChem BioAssay (NCATS).
Where “and” joins values, the source holds several entries; their conditions need not be identical. Equal entries are not always repeated. Inconclusive results are not listed. Calls of active or inactive are those of the source. Calls come from the whole dose curve; as a rule, active = well fitted curve in the direction sought with a large enough effect; inconclusive = small, poorly fitted or top-dose-only effect, or another doubt; inactive = no such curve, though single readings can be large; an effect the other way counts as inactive or inconclusive.

Columns and labels:
[1] = molecular target: Cellular tumor antigen p53 (Homo sapiens) (UniProt P04637); assay: Primary qHTS for small molecule compounds that upregulate eGFP-tagged delta133p53alpha (in N-terminal) cells. (AID 2060322); settings: NCI-H358 eGFP-delta133p53alpha fluorescence, 24 h; activation: active compounds read high; note: nearly all actives have a fitted effect of over 75% in size; note: potency is the fitted concentration of half-maximal effect;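 for activation: series mostly up to about 56 µM; 0% = DMSO vehicle and 100% = reference activator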
Outline: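 NCI-H358 cells pre-induced 24 h with 10 ng/ml doxycycline to express N-terminal eGFP-delta133p53alpha, then dosed 24 h at 37C without doxycycline; fixed, Hoechst-stained, GFP intensity by laser scanning cytometry, normalized to DMSO (0%) and 57.5 uM 5-azacytidine (100%).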

[2] = molecular target: Aldehyde dehydrogenase, mitochondrial (Homo sapiens) (UniProt P05091); assay: qHTS for Inhibitors of the Aldehyde Dehydrogenase Family (ALDH2) Primary screen (AID 2061308);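 note: plate controls were vehicle for no effect and reference inhibitor for full effect; nearly all actives have a fitted effect of over 55% in size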
[3] = molecular target: Retinaldehyde dehydrogenase 3 (Homo sapiens) (UniProt P47895); assay: qHTS for Inhibitors of the Aldehyde Dehydrogenase Family (ALDH1A3) Primary screen (AID 2061315);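 note: plate controls were DMSO vehicle for no effect and reference inhibitor for full effect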
[4] = BET inhibitor-based combinations targeting novel dependencies in MECOM-rearranged (r) AML: SET-2 cell line (AID 2202231); settings: SET-2 AML cells viability, CellTiter-Glo luminescence, 48 h; viability: active compounds read low, concentration not given here; note: nearly all actives have a fitted effect of over 35% in size; note: potency is the fitted concentration of half-maximal effect;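 for viability: plate controls were DMSO treated cells for no effect and wells without cells for full effect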
Outline: (§1)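 Viability of cells (500 per well) is scored by luminescent CellTiter-Glo at 48 hr post-dosing. Eleven-point titrations are normalized to DMSO and empty controls and reduced to AUC values.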

[5] = BET inhibitor-based combinations targeting novel dependencies in MECOM-rearranged (r) AML: MV-4-11 cell line (AID 2202233); note: nearly all actives have a fitted effect of over 45% in size; note: potency is the fitted concentration of half-maximal effect
Outline: (§2)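 Using pin-tool transfer, drugs were added in 11 doses to cells (500/well), incubated 48 hr, and assessed with CellTiter-Glo. Z-AUC is a mean-centring transformation applied separately to each screened line.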

[6] = BET inhibitor-based combinations targeting novel dependencies in MECOM-rearranged (r) AML: UCSD-AML1 cell line (AID 2202235); note: nearly all actives have a fitted effect of over 40% in size; note: potency is the fitted concentration of half-maximal effect
Outline: as §2

[7] = BET inhibitor-based combinations targeting novel dependencies in MECOM-rearranged (r) AML: AML-191 cell line (AID 2202236; note: nearly all actives have a fitted effect of over 35% in size; note: potency is the fitted concentration of half-maximal effect)
Outline: as §1

[8] = BET inhibitor-based combinations targeting novel dependencies in MECOM-rearranged (r) AML: AML-194 cell line (AID 2202237; note: nearly all actives have a fitted effect of over 40% in size; note: potency is the fitted concentration of half-maximal effect)
Outline: as §1

[9] = BET inhibitor-based combinations targeting novel dependencies in MECOM-rearranged (r) AML: HNT-34 cell line (AID 2202234); note: nearly all actives have a fitted effect of over 35% in size; note: potency is the fitted concentration of half-maximal effect
Outline: as §2

Chain of Cellular tumor antigen p53 (Homo sapiens) (P04637 whole entry, looked up): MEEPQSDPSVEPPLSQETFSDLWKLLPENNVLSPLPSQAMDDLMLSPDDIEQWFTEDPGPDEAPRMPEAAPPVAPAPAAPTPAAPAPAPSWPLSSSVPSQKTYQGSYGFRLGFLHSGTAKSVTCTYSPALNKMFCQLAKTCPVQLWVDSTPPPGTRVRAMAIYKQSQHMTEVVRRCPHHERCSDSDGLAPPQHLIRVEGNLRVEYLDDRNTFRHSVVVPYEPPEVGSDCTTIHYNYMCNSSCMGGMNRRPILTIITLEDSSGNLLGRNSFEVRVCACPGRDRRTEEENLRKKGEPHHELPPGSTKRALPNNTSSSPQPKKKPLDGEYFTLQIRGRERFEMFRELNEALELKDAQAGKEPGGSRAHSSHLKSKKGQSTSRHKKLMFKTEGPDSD

Cn1cc(-c2c[nH]c3ncnc(N4CCOCC4)c23)cn1
inactive: activation [1] -7.14% | Potency [2] | Potency [3] | viability [4] 112% | Potency [6] | Potency [8]
active: Potency [5] 11.8 µM | Potency [7] 20.9 µM

Cc1cc(-c2cc(OC(=O)c3ccccc3)ccc2Cl)cc2nnc(Nc3ccc(OCCN4CCCC4)cc3)nc12
inactive: activation [1] -29.5% | Potency [2] | Potency [3] | viability [4] 115% | Potency [5] | Potency [7]
active: Potency [9] 0.456 µM

Cn1nccc1Nc1nccc(-c2ccn([C@H](CO)c3ccc(Cl)c(F)c3)c(=O)c2)n1
active: Potency [5] 16.6 µM | Potency [6] 16.6 µM
inactive: activation [1] -22.3% | Potency [2] | Potency [3] | viability [4] 72.4%

O=C(Nc1ccnc(NC(=O)C2CC2)c1)c1c(Cl)cccc1Cl
inactive: Potency [2] | Potency [3]
active: Potency [1] 12 µM | Potency [4] 7.42 µM | Potency [5] 4.68 µM | Potency [9] 4.17 µM | Potency [6] 3.32 µM | Potency [7] 5.25 µM | Potency [8] 7.42 µM

CCN(CCO)CCCOc1ccc2c(Nc3cc(CC(=O)Nc4cccc(F)c4)[nH]n3)ncnc2c1
active: Potency [5] 0.0525 µM | Potency [7] 0.0934 µM
inactive: activation [1] -6.72% and 29.5% | Potency [2] | Potency [3] | viability [4] 100%

O=C(NCCCNC(=O)c1ccc[nH]c1=O)c1cc(-c2ccccc2)on1
active: Potency [4] 13.2 µM | Potency [5] 8.33 µM | Potency [8] 14.8 µM
inactive: activation [1] -2.33% | Potency [2] | Potency [3]

O=C(NCC(=O)N1CCCC1)Nc1ccc2cnccc2c1
inactive: activation [1] 7.14% | Potency [2] | Potency [3] | viability [4] 109% | Potency [9] | Potency [6] | Potency [7] | Potency [8]

c1ccc(-c2oc3ncnc(NC[C@@H]4CCCO4)c3c2-c2ccccc2)cc1
inactive: activation [1] 5.12% and -14.3% | Potency [2] | Potency [3] | viability [4] 86.5% | Potency [5] | Potency [9] | Potency [6] | Potency [7] | Potency [8]

COc1cc2nc(-c3cc(F)ccc3O)nc(N[C@@H]3CNC[C@H]3C(C)(C)O)c2cc1OC
active: Potency [1] 21.3 µM | Potency [4] 6.61 µM | Potency [5] 0.0066 µM | Potency [9] 4.68 µM | Potency [7] 5.25 µM | Potency [8] 6.61 µM
inactive: Potency [2] | Potency [3]

COc1cc2ncnc(Oc3cccc(NC(=O)Nc4cc(C(C)(C)C(F)(F)F)on4)c3)c2cc1OC
inactive: Potency [2] | Potency [3] | viability [4] 104% | Potency [8]
active: Potency [1] 23.9 µM | Potency [5] 0.662 µM | Potency [9] 0.209 µM

CS(=O)(=O)N(Cc1ccco1)CC(O)Cn1c2ccccc2c2ccccc21 (configuration not stated)
inactive: activation [1] -2.66% | Potency [2] | Potency [3] | viability [4] 98.8% | Potency [9] | Potency [6] | Potency [7] | Potency [8]

CCCn1c(=O)c2[nH]c(-c3cnn(Cc4cccc(C(F)(F)F)c4)c3)nc2n(CC)c1=O
inactive: activation [1] 0.955% | Potency [2] | Potency [3] | viability [4] 114% | Potency [5] | Potency [9] | Potency [6] | Potency [7] | Potency [8]

O=C(NOCC(O)CO)c1ccc(F)c(F)c1Nc1ccc(I)cc1F (configuration not stated)
inactive: activation [1] 0.955% | Potency [2] | Potency [3] | viability [4] 80.7%
active: Potency [9] 0.209 µM

Cc1n[nH]c(C)c1Cc1sc2c(c1C(=O)N1C[C@H](O)CO1)c(=O)n(C)c(=O)n2CC(C)C
inactive: activation [1] 19.3% and -2.33% | Potency [2] | Potency [3] | viability [4] 111% | Potency [5] | Potency [9] | Potency [6] | Potency [7] | Potency [8]

CN(C)C(=O)c1ccc(S(=O)(=O)c2ccc(NC(=O)[C@@](C)(O)C(F)(F)F)c(Cl)c2)cc1
inactive: activation [1] 17.9% and -11.6% | Potency [2] | Potency [3] | Potency [6]
active: Potency [4] 7.42 µM | Potency [5] 4.68 µM

COc1cc2nccc(Oc3ccc(NC(=O)NC4CC4)c(Cl)c3)c2cc1C(N)=O
inactive: Potency [2] | Potency [3] | Potency [8]
active: Potency [1] 26.9 µM | Potency [4] 18.6 µM | Potency [5] 2.09 µM | Potency [9] 9.34 µM

O=c1[nH]c(-c2ccc(C(F)(F)F)cc2)nc2c1CSCC2
inactive: activation [1] 25.7% and -15.7% | Potency [2] | Potency [3] | viability [4] 95.3% | Potency [9] | Potency [6] | Potency [7] | Potency [8]

CN1CCN(c2ccc(-c3cccc(CN4CCOCC4)c3)cc2NC(=O)c2c[nH]c(=O)cc2C(F)(F)F)CC1
inactive: activation [1] -14.5% | Potency [2] | Potency [3] | viability [4] 120% | Potency [9] | Potency [6] | Potency [7] | Potency [8]
active: Potency [5] 12.9 µM

O=C(Nc1ccc(S(=O)(=O)N2CCOCC2)cc1)c1cc(Cl)ccc1NS(=O)(=O)c1ccc(Cl)s1
inactive: activation [1] 0.837% | Potency [2] | Potency [3] | viability [4] 98.4% | Potency [5] | Potency [6] | Potency [8]
